Experimental data published in PubChem BioAssay (NCI).
This is part of a sample that, as a whole, favours compounds with a hit. Of some 83,000 tested, about 20% had one in any assay.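 For each line, cells grew in 96-well plates with the test compound present at a single concentration for 48 hours.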 Unmarked numbers belong to inactive results. Calls of active or inactive are those of the source.

Test system: OVCAR-4 ovarian
Experiment: NCI-60 one-dose screen, 48 h (100 = growth as untreated, 0 = no growth, -100 = all killed)
Details: 10 µM unless noted
Description: Growth inhibition of the OVCAR-4 human tumor cell line is measured as a screen for anti-cancer activity. Cells are grown in 96 well plates and exposed to the test compound for 48 hours. Compounds are tested at a single concentration, which is 10^-5 M for most compounds. The reported endpoint is percent growth (GI% or GIPRCNT), where numbers from 0 - 100% represent growth inhibition, and numbers from -100% - 0 represent cell death. For example, a value of 40 represents 60% growth inhibition. A value of 0 means no net growth occurred over the course of the experiment. A value of -40 indicates 40% of cells at the beginning of the experiment died by the end of the experiment. A value of -100 means all cells are dead at the end of the experiment.
NCI-60 Human Tumor Cell Lines Screen was performed using the standard one-dose NCI protocol, which is described in more detail at https://dtp.cancer.gov/discovery_development/nci-60/default.htm.
Compounds with GIPRCNT values below 10 were considered active. Activity score was based on GIPRCNT using the following formula: […]
Score is 0 for GIPRCNT values of 100 or above, 50 for GIPRCNT values of 0, and 100 for GIPRCNT values of -100.

| Structure (SMILES) | growth |
| --- | --- |
| O=[N+]([O-])c1cc([N+](=O)[O-])c(Cl)c(Cl)c1Cl | -31.4% (active) |
| ClCCN(CCCl)c1nc(Cl)c(C2CC(c3ccccc3)=NN2c2ccccc2)s1 (stereo not given) | 87.1% |
| OC1(c2ccccc2F)c2ccccc2C2=NCCN21 (stereo not given) | 107% |
| O=c1cc[nH]c(=O)o1 | 104% |
| O=[N+]([O-])c1ccc(/C=C/C=C/c2ccc(S(=O)(=O)F)cc2)c(Cl)c1 | 87.5% |
| C[C@]12CCC(=O)CC1CC[C@@H]1C2CC[C@@]2(C)C1CC[C@@H]2OC(=O)CC[Se][Se]CCC(=O)O[C@H]1CCC2[C@@H]3CCC4CC(=O)CC[C@]4(C)C3CC[C@@]21C (stereo not given in full) | 83.2% |
| C[C@@H]1CC[C@@H]2[C@@H]1[C@H](OC(=O)/C=C/C1CCCCC1)[C@]1(C3CCCCC3)C[C@@H](OC(=O)CO)[C@@]2(C)O1 | 61.1% |
| S=P(NC1CCCCC1)(N1CC1)N1CC1 | 100% |
| CC1([N+](=O)[O-])COP(=O)(Nc2ccc(F)cc2)OC1 (stereo not given) | 113% |
| n1nc(-c2nonc2-c2nn[nH]n2)n[nH]1 | 102% |
| COc1c(O)c2c3c(c1OC)-c1ccccc1CC3N(C)CC2 (stereo not given) | 120% |
| Fc1ccc(C2=NN(c3ccccc3)C(c3sc(N(CCCl)CCCl)nc3Cl)C2)cc1 (stereo not given) | 78.8% |
| Oc1ccc(Br)cc1CN1CCN(Cc2ccc(Cl)cc2)CC1 | 65.5% |
| CC12CCC(=O)C=C1C(O)CC1C2CCC2(C)C(O)CCC12 (stereo not given) | 104% |
| O=CN1N=C(c2ccccc2)CC1c1sc(N(CCCl)CCCl)nc1Cl (stereo not given) | 96.2% |
| NS(=O)(=O)c1nc[nH]c1[N+](=O)[O-] | 105% |
| CC12CCC3C(CC=C4CC(O)CCC43C)C1C/C(=C\N1CCOCC1)C2=O (stereo not given) | 94.4% |
| COc1ccc(OC)c(/C=C(/C)[N+](=O)[O-])c1 | 64.4% |
| Cc1cc(CCl)c(C)cc1CCl | 83.4% |
| N#Cc1ncc(/N=C/c2ccc(N(CCCl)CCCl)cc2)s1 | 81.9% |

| Structure (SMILES) | growth |
| --- | --- |
| COc1ccc(/C=C(/C(=O)N2CCCC2)c2cc(OC)c(OC)c(OC)c2)cc1N | 46.4% |
| CC(C)C1c2ccc(O)cc2Oc2nc(N)c(C#N)c(N)c21 (stereo not given) | 101% |
| CC(=O)O[C@H]1CC[C@H]2[C@@H]3CC[C@H]4CC=C(C)C[C@]4(C)[C@H]3CC[C@]12C | 104% |
| O=C(O)CC(Br)C(=O)CBr (stereo not given) | 97.2% |
| COc1cc(/C=C\c2cc(OC)c(OC)c(OC)c2)cc(N/C=C\C(=O)c2ccc(OC(F)(F)F)cc2)c1OC | 57.4% |
| CNC(=O)O/N=C(/C)c1ccc(Cl)cc1 | 97.3% |
| CC(=O)Nc1ccc(Cc2ccc(NC(C)=O)cc2)cc1 | 99% |
| Cc1cc(NC(=O)NCCOc2ccc(N3C(N)=NC(N)=NC3(C)C)cc2Cl)ccc1S(=O)(=O)F | 71.5% |
| COc1cc(C2CC(=O)Nc3nc(N)[se]c32)c(OC)c2c1OCO2 (stereo not given) | 96.3% |
| C/C(=N/OC(=O)N(C)C)c1cc(Cl)ccc1Cl | 107% |
| Nc1nc(N)c(-c2ccc(Cl)c(Cl)c2)c(/C=C/c2ccc(S(=O)(=O)F)cc2)n1 | 100% |
| COc1cc(NCCCCCN=C(N)N)c2ncccc2c1 | -12.1% (active) |
| CC[CH2][Pb]([CH2]CC)([CH2]CC)[O]C(=O)C(F)(F)F | -97.4% (active) |
| CCCC(C)(C)c1ccc2c(c1)OC(C)(C)[C@@H]1CC=C(C)C[C@@H]21 | 100% |
| Cc1cc([N+](=O)[O-])c(Cl)cc1NS(=O)(=O)c1ccccc1 | 71.4% |
| CC[C@@]1(C2O[C@@H](C3O[C@@](O)(CC)[C@H](C)C[C@@H]3C)C[C@@H]2C)CC[C@H]([C@]2(C)CCC3(C[C@H](O)[C@@H](C)[C@@H]([C@H](C)[C@@H](OC)[C@H](C)C(=O)O)O3)O2)O1 (stereo not given in full) | 29.7% |
| CC(N)Cc1ccc(O)cc1 (stereo not given) | 124% |
| C[C@]12CCc3sc(-c4ccc(Cl)cc4)nc3C1=CC[C@@H]1[C@@H]2CC[C@]2(C)C(=O)CC[C@@H]12 | 74% |
| Nc1ncnc2c1c(C(=O)NO)cn2C1OC(CO)C(O)C1O (stereo not given) | 0.579% (active) |
| C=CC(O)CN1CC1CC (stereo not given) | 112% |
